In paper PMC7862700, “An all-to-all approach to the identification of sequence-specific readers for epigenetic DNA modifications on cytosine”:

What was measured:
Assay in all cases: DAPPL (digital affinity profiling via proximity ligation, sequencing); 10 mM Tris-HCl pH 7.5, 50 mM NaCl, 1 mM DTT, 4% glycerol, room temperature, 30 min; GST-TFs on glutathione beads, 16-mer random dsDNA library, 0.1% formaldehyde crosslink after washing; high values mean tight binding
Conditions in all cases: protein: recombinant; tags: N-terminal GST; dsDNA, one strand shown
[1] = target: T1, ELK1 (Homo sapiens, UniProt P19419 1-428)
T1 sequence: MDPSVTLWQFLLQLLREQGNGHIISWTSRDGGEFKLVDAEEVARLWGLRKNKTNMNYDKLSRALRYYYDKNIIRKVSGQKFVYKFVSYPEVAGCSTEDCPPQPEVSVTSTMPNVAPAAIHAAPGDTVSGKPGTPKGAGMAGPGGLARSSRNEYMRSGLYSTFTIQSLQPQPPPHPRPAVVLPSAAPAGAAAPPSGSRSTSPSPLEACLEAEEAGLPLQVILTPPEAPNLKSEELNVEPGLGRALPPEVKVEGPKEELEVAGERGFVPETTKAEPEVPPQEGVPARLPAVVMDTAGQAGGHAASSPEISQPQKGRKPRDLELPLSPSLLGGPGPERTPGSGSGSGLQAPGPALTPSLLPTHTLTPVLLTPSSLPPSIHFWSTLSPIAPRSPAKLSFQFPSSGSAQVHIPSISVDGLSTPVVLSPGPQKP
How it was run: (§1)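 Pools were built from human transcription factors expressed in yeast as GST fusions, captured on glutathione beads and DNA-barcoded, along with a tag-only sample. Incubation with 200 nmole of a 16-mer random double-stranded DNA library lasted 30 min at room temperature in Tris/NaCl/DTT/glycerol buffer, and was followed by washing, 0.1% formaldehyde crosslinking, proximity ligation, PCR amplification and Illumina NextSeq500 sequencing. Binding signal is the quotient of each hexamer's read frequency for a factor and its frequency for the tag-only sample.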

[2] = target: T2, GABPA (Homo sapiens, UniProt Q06546 1-454)
T2 sequence: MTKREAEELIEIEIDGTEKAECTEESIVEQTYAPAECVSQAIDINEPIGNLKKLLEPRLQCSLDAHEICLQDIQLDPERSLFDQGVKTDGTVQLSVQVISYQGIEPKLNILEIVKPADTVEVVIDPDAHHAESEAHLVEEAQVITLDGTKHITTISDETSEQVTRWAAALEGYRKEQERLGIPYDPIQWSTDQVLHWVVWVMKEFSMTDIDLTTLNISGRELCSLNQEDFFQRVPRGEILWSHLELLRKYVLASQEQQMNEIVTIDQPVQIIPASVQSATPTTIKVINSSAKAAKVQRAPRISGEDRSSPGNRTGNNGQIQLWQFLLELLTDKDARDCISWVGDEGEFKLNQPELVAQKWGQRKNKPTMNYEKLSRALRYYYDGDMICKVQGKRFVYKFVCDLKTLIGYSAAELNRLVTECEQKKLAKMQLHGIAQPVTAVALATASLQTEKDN
How it was run: as §1

[3] = target: T3, ERG (Homo sapiens, UniProt P11308 1-479)
T3 sequence: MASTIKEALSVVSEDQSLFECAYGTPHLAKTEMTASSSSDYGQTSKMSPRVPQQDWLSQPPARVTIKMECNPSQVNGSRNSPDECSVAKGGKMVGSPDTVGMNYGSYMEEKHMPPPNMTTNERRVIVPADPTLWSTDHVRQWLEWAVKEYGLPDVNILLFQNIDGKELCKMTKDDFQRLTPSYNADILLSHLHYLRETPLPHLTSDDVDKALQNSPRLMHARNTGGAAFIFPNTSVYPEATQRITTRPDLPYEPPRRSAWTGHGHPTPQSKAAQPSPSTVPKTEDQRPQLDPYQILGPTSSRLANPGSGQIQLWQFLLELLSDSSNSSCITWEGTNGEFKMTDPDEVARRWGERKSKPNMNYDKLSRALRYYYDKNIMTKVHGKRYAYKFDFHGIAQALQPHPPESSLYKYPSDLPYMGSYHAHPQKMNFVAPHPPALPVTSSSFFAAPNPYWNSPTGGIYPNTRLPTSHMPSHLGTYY
How it was run: as §1

[4] = target: ELF1 (Homo sapiens, UniProt P32519 1-619)
How it was run: as §1

[5] = target: T4, EHF (Homo sapiens, UniProt Q9NZC4 1-300)
T4 sequence: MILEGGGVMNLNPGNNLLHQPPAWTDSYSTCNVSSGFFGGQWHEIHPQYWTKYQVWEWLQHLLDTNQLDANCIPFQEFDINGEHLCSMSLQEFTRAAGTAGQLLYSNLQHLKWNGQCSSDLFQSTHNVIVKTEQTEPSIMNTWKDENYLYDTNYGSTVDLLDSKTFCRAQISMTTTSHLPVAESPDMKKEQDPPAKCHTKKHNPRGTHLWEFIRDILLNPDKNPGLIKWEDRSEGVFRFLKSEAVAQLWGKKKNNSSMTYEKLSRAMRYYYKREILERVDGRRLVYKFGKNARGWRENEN
How it was run: as §1

[6] = target: SPIB (Homo sapiens, UniProt Q01892 1-262)
How it was run: as §1

[7] = target: T5, FEV (Homo sapiens, UniProt Q99581 1-238)
T5 sequence: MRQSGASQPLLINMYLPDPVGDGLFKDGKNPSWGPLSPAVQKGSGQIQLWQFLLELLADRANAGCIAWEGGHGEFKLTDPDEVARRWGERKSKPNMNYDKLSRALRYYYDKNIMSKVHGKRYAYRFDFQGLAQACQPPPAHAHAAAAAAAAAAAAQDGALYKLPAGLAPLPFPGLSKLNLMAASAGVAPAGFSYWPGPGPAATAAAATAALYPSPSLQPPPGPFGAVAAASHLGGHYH
How it was run: as §1

[8] = target: ETV5 (Homo sapiens, UniProt P41161 1-510)
How it was run: as §1

[9] = target: ELF4 (Homo sapiens, UniProt Q99607 1-663)
How it was run: as §1

[10] = target: T6, ELK4 (Homo sapiens, UniProt P28324-2 1-405)
T6 sequence: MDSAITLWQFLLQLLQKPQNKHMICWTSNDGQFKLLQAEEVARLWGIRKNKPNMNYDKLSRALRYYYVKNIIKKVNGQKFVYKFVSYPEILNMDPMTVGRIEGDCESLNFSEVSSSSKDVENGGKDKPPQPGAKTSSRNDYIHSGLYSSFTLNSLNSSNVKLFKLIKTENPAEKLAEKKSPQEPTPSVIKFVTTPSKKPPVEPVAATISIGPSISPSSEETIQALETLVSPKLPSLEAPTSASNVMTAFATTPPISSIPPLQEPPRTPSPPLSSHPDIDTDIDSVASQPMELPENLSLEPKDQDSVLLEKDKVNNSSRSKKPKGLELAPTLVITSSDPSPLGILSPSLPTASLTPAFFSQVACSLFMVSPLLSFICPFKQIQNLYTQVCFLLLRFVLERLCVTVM
How it was run: as §1

[11] = target: T7, ETV2 (Homo sapiens, UniProt O00321 1-342)
T7 sequence: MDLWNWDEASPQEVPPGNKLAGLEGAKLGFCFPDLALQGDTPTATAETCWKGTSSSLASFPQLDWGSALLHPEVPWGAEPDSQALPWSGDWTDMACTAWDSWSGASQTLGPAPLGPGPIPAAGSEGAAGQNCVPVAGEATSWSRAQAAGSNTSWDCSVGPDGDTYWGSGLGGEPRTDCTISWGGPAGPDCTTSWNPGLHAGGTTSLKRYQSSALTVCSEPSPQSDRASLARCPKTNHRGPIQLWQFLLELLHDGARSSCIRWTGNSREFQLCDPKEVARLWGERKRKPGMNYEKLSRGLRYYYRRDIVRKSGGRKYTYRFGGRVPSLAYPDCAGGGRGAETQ
How it was run: as §1

[12] = target: T8, ELF3 (Homo sapiens, UniProt P78545 1-371)
T8 sequence: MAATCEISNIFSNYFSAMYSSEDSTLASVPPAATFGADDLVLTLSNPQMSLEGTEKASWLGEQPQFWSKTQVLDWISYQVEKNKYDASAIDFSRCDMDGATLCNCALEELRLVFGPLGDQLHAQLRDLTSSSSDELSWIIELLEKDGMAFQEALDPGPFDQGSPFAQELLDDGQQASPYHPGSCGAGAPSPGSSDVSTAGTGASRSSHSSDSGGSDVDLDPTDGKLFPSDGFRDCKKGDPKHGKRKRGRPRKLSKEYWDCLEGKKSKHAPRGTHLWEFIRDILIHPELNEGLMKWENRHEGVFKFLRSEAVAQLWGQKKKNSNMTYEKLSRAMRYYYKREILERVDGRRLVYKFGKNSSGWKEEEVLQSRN
How it was run: as §1

[13] = target: ETV1 (Homo sapiens, UniProt P50549 1-477)
How it was run: as §1

[14] = target: T9, ETV3L (Homo sapiens, UniProt Q6ZN32 1-361)
T9 sequence: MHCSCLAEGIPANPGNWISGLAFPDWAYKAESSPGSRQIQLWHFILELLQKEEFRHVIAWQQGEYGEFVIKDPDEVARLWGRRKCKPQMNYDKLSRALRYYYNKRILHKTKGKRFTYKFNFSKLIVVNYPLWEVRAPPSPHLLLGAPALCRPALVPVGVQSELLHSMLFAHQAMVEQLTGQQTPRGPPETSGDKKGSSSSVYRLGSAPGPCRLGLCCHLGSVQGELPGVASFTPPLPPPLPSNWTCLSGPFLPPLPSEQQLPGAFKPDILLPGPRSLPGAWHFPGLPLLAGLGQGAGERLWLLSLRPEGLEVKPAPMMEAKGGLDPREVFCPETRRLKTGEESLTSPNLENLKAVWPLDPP
How it was run: as §1

[15] = target: T10, ETS2 (Homo sapiens, UniProt P15036 1-469)
T10 sequence: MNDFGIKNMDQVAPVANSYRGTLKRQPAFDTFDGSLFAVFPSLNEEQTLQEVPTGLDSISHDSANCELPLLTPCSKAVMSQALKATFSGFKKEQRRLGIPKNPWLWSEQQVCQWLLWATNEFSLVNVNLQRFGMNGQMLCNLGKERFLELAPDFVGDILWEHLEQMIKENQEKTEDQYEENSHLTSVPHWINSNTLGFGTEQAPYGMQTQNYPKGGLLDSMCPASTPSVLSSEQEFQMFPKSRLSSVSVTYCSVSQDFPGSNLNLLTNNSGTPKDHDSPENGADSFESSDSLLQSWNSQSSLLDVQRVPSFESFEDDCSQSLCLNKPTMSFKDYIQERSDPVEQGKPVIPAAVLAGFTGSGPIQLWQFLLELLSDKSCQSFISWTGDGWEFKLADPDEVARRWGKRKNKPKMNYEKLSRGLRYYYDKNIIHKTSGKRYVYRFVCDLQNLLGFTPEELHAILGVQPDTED
How it was run: as §1

[16] = target: T11, SPDEF (Homo sapiens, UniProt O95238 1-335)
T11 sequence: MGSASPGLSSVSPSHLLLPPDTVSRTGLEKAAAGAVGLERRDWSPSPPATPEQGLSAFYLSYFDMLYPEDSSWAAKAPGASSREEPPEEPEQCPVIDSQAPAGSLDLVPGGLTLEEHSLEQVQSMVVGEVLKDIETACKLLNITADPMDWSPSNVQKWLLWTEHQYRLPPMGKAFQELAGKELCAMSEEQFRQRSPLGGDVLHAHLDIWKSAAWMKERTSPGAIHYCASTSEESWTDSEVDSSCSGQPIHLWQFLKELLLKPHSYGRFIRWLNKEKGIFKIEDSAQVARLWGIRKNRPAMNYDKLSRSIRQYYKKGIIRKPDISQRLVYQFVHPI
How it was run: as §1

[17] = target: T12, ETV3 (Homo sapiens, UniProt P41162-2 1-143)
T12 sequence: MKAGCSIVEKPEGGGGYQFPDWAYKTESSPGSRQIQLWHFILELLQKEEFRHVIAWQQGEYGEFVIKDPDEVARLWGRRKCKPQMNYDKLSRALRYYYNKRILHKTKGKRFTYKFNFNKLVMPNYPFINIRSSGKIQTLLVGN
How it was run: as §1

[18] = target: ETV6 (Homo sapiens, UniProt P41212 1-452)
How it was run: as §1

Sequence of SPIB (Q01892 whole entry): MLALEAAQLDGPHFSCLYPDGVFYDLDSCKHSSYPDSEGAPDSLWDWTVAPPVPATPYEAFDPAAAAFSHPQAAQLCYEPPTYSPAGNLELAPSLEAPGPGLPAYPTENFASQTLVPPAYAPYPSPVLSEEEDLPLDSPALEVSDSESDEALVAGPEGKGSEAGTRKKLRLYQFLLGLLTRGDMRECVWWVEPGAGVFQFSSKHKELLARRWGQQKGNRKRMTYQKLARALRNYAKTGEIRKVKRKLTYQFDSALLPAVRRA
Sequence of ELF4 (Q99607 whole entry): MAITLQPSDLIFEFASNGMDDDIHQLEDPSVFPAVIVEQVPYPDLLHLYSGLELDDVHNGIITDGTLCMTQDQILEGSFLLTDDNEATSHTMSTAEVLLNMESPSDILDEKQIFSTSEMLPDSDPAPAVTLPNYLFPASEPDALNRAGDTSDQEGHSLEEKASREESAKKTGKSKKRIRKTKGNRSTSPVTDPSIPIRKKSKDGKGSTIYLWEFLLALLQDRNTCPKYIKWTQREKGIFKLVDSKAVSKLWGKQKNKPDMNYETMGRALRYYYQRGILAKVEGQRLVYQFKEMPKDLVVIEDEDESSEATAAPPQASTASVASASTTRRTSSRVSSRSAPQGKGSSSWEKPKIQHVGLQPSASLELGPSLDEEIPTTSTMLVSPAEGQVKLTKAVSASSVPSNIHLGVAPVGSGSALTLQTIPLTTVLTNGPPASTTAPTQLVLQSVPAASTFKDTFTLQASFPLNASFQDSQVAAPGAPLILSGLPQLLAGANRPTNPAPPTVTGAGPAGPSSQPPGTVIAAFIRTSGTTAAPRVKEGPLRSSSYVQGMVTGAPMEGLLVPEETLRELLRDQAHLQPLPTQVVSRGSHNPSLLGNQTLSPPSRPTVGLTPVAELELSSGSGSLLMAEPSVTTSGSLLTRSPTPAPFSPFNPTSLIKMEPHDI
Sequence of ETV6 (P41212 whole entry): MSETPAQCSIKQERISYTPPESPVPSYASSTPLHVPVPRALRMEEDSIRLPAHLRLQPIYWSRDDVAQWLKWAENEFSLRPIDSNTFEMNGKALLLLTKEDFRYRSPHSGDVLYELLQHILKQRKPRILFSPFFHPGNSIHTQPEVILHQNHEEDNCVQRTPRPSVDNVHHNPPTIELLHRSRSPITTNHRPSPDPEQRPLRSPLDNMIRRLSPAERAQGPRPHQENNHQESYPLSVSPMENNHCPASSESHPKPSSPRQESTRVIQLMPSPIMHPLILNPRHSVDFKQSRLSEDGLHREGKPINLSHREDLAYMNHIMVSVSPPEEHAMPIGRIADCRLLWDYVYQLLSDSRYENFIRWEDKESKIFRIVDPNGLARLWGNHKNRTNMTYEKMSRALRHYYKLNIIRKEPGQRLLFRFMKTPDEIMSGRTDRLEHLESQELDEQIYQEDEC
Sequence of ETV1 (P50549 whole entry): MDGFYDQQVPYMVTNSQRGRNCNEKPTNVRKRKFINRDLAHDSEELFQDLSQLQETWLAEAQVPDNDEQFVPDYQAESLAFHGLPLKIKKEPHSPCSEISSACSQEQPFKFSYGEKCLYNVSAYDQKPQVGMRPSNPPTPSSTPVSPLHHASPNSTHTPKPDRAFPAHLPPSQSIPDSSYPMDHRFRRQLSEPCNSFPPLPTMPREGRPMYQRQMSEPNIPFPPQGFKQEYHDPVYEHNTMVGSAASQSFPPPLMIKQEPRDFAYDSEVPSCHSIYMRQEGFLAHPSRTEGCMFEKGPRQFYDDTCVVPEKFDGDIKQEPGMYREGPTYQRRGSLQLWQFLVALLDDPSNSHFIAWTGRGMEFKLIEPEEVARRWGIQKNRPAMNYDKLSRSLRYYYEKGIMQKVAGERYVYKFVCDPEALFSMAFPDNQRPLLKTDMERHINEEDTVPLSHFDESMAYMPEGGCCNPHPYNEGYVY
Sequence of ELF1 (P32519 whole entry): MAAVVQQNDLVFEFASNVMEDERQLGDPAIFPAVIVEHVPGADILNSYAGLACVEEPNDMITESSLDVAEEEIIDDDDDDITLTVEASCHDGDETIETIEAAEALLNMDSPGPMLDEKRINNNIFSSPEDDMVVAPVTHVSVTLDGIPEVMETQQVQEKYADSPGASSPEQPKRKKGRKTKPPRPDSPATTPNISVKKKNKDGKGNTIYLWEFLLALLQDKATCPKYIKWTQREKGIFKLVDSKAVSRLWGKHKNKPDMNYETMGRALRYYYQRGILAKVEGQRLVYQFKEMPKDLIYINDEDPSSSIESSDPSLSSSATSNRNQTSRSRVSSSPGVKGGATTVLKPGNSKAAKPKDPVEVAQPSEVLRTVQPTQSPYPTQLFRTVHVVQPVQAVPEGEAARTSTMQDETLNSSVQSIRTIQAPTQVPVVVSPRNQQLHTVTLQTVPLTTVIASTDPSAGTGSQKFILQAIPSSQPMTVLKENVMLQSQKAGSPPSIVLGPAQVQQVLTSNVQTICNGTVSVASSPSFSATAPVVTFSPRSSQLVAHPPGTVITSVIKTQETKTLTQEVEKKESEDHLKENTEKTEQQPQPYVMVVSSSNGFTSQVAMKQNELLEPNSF
Sequence of ETV5 (P41161 whole entry): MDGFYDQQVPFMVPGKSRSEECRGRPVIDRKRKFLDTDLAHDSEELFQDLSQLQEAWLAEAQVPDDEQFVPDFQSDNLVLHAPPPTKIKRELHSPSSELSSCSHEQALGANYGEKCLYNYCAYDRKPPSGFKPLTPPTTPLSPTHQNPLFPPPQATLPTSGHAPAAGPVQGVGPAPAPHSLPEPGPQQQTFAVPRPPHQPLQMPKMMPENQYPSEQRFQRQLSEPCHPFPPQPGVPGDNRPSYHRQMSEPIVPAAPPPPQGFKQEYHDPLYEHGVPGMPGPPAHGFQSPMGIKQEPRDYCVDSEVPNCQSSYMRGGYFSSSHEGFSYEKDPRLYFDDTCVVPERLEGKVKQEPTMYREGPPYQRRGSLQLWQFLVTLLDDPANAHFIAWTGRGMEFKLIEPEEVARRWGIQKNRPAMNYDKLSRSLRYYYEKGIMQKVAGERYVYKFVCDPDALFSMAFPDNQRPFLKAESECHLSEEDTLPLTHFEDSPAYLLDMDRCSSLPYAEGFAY

## ACACGC
[1]
  binding signal: 1.06 fold enrichment (6-mer frequency, TF over GST control)
[2]
  binding signal: 1.13 fold enrichment (6-mer frequency, TF over GST control)
[3]
  binding signal: 1.15 fold enrichment (6-mer frequency, TF over GST control)
[4]
  binding signal: 1.17 fold enrichment (6-mer frequency, TF over GST control)
[5]
  binding signal: 1.08 fold enrichment (6-mer frequency, TF over GST control)
[6]
  binding signal: 1.1 fold enrichment (6-mer frequency, TF over GST control)
[7]
  binding signal: 1.09 fold enrichment (6-mer frequency, TF over GST control)
[8]
  binding signal: 1.1 fold enrichment (6-mer frequency, TF over GST control)
[9]
  binding signal: 1.15 fold enrichment (6-mer frequency, TF over GST control)
[10]
  binding signal: 1.26 fold enrichment (6-mer frequency, TF over GST control)
[11]
  binding signal: 1.19 fold enrichment (6-mer frequency, TF over GST control)
[12]
  binding signal: 1.11 fold enrichment (6-mer frequency, TF over GST control)
[13]
  binding signal: 1.11 fold enrichment (6-mer frequency, TF over GST control)
[14]
  binding signal: 1.07 fold enrichment (6-mer frequency, TF over GST control)
[15]
  binding signal: 1.05 fold enrichment (6-mer frequency, TF over GST control)
[16]
  binding signal: 1.08 fold enrichment (6-mer frequency, TF over GST control)
[17]
  binding signal: 1.13 fold enrichment (6-mer frequency, TF over GST control)
[18]
  binding signal: 1.13 fold enrichment (6-mer frequency, TF over GST control)
